The values below come from PubChem BioAssay (NCATS).

Records with an inconclusive call do not appear. Calls of active or inactive are those of the source. The call rests on the fitted dose curve.

This experiment in a line: Primary qHTS to identify inhibitors of SARS-CoV-2 cell entry (AID 1645846). Further: nearly all actives have a fitted effect of over 45% in size. The following applies: SARS-CoV-2 pseudovirus cell entry assay, luminescence; activity change, negative = inhibition: at 57.1 µM (top of the series) unless noted. In outline:
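Using luciferase-reporting pseudoviruses carrying Wuhan-Hu-1 spike, the screen tracks entry into stably ACE2-expressing cells over 48 hr. Activity is expressed relative to spike particles versus particles lacking any fusion protein.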
`CC(C)(C)C(=O)CN1C(=O)[C@H](NC(=O)Nc2cccc(C(=O)O)c2)CN(C2CCCCC2)c2ccccc21`: the activity change, negative = inhibition is -4.52%.

Regarding `CC(C)(C)Sc1c(CC(C)(C)C(=O)O)n(Cc2ccc(Cl)cc2)c2ccc(OCc3ccc4ccccc4n3)cc12`, the Potency result was “inactive”. Turning to `Nc1nc(F)nc2c1ncn2[C@@H]1O[C@H](COP(=O)(O)O)[C@@H](O)[C@@H]1O`, the activity change, negative = inhibition was found to be 0.103%. For `O=S(=O)(NCCNC/C=C/c1ccc(Br)cc1)c1cccc2cnccc12`, the activity change, negative = inhibition was -22.5%. For `CCc1cc(/C(C)=N/OCc2ccc(C3CCCCC3)c(C(F)(F)F)c2)ccc1CN1CC(C(=O)O)C1`, the Potency entry was “inactive”.
